This passage reports outcome and AC50 results from PubChem BioAssay (EPA / NIEHS).

For experiment [1], the target named is human RAR-related Orphan Receptor gamma (RORg), RORC (gene 6097) (UniProt P51449). Nature of the experiment: ATG_RORg_TRANS: Attagene TRANS-FACTORIAL HepG2 Assay for human RAR-related Orphan Receptor gamma (RORg) (AID 2283011; active means hit-call score of the fitted dose curve at least 0.9, where 1 is the maximum). An outline of the steps: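 Transient MRTU transfection of HepG2 (TRANS format, exogenous NR-Gal4 chimera). 24 h dosing. Total RNA → oligo(dT) RT → PCR → 6-FAM labelling → HpaI cut → CE. Gain vs DMSO.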

Experiment [2] addresses Retinoic acid receptor RXR-alpha (Homo sapiens) (UniProt P19793). The experiment in a line: ATG_RXRa_TRANS: Attagene TRANS-FACTORIAL HepG2 Assay for human Retinoid X Receptor alpha (RXRa) (AID 2283012; active means hit-call score of the fitted dose curve at least 0.9, where 1 is the maximum). The method, boiled down:
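HepG2 cells transiently transfected with GAL4-UAS reporter units and chimeric RXRa-Gal4 protein, treated 24 h. Reporter mRNA measured by RT-PCR, fluorescent labelling, HpaI digestion and capillary electrophoresis. Induction fitted against DMSO.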

In experiment [3] the target is human Vitamin D Receptor (VDR), VDR (gene 7421) (UniProt P11473). The experiment in a line: ATG_VDR_TRANS: Attagene TRANS-FACTORIAL HepG2 Assay for human Vitamin D Receptor (VDR) (AID 2283022; active means hit-call score of the fitted dose curve at least 0.9, where 1 is the maximum). An outline of the steps:
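RT-PCR/capillary electrophoresis read-out of reporter mRNA induction in transiently transfected HepG2; 24 h dosing; chimeric NR-Gal4 (TRANS format); gain-of-signal fit against DMSO baseline.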

In experiment [4] the target is human Thyroid Receptor alpha (THRa1), THRA (gene 7067) (UniProt P10827). Nature of the experiment: ATG_THRa1_TRANS: Attagene TRANS-FACTORIAL HepG2 Assay for human Thyroid Receptor alpha (THRa1) (AID 2283014; active means hit-call score of the fitted dose curve at least 0.9, where 1 is the maximum). The method, boiled down:
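Transient HepG2 transfection, NR-Gal4 chimera driving GAL4-UAS reporters; 24 h compound exposure; total RNA, oligo(dT) RT, PCR, fluorescent primer extension, capillary electrophoresis. Upward direction vs DMSO control.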

In experiment [5] the target is human Retinoid X Receptor beta (RXRb), RXRB (gene 6257) (UniProt P28702). The experiment in a line: ATG_RXRb_TRANS: Attagene TRANS-FACTORIAL HepG2 Assay for human Retinoid X Receptor beta (RXRb) (AID 2283013; active means hit-call score of the fitted dose curve at least 0.9, where 1 is the maximum). The method, boiled down: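 HepG2 cells were transiently transfected with multiplexed GAL4-UAS reporters and a chimeric RXRb-Gal4 construct, then exposed for 24 h. Reporter mRNA was quantified by RT-PCR, FAM labeling, HpaI digestion and capillary electrophoresis; gain of signal was scored against DMSO.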

Read-out in experiment [6]: E-selectin (Homo sapiens) (UniProt P16581)
The experiment in a line: BSK_3C_Eselectin: BioMAP Diversity Plus: 3C Assay for Eselectin Biomarker Activity (AID 2283015). As to conditions: primary human endothelial cells (HUVEC); actives raise or lower the signal. The method, boiled down:
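HUVEC, 3C stimulation; compound exposure 24 h; E-selectin by ELISA; gain- or loss-of-signal fitted bidirectionally vs DMSO baseline.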

Read-out in experiment [7]: Interleukin-1 alpha (IL1a), IL1A (gene 3552)
The experiment in a line: BSK_BE3C_IL1a: BioMAP Diversity Plus: BE3C Assay for Interleukin-1 alpha (IL1a) Biomarker Activity (AID 2283016). The note with it: primary human bronchial epithelial cells; actives raise or lower the signal. The method, boiled down: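 Human primary bronchial epithelial cells, 24 h chemical exposure; IL-1a quantified by ELISA, fitted bidirectionally against DMSO. Cytotoxicity assessed in parallel by SRB total-protein staining at the time of measurement.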

Read-out in experiment [8]: Monocyte Chemoattractant Protein-1 (MCP1), CCL2 (gene 6347)
Nature of the experiment: BSK_3C_MCP1: BioMAP Diversity Plus: 3C Assay for Monocyte Chemoattractant Protein-1 (MCP1) Biomarker Activity (AID 2283017). As to conditions: primary human endothelial cells (HUVEC); actives raise or lower the signal. An outline of the steps: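 HUVEC, 3C system; 24 h chemical exposure; MCP-1 by ELISA; bidirectional curve fit vs DMSO baseline.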

Read-out in experiment [9]: Monocyte Chemoattractant Protein-1 (MCP1), CCL2 (gene 6347)
The experiment in a line: BSK_4H_MCP1: BioMAP Diversity Plus: 4H Assay for Monocyte Chemoattractant Protein-1 (MCP1) Biomarker Activity (AID 2283018). As to conditions: primary human endothelial cells (HUVEC); actives raise or lower the signal. An outline of the steps:
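Human umbilical vein endothelial cells (4H system) exposed to chemicals for 24 h in 96-well format. MCP-1 measured by ELISA; bidirectional fitting against DMSO, with SRB total-protein staining in parallel cultures for cytotoxicity.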

Read-out in experiment [10]: Human Leukocyte Antigen - DR isotype (HLADR), HLA-DRA (gene 3122)
Nature of the experiment: BSK_3C_HLADR: BioMAP Diversity Plus: 3C Assay for Human Leukocyte Antigen - DR isotype (HLADR) Biomarker Activity (AID 2283019).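 On outcome: ELISA of cell-surface HLA-DR on HUVEC 24 h after dosing.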 As to conditions: primary human endothelial cells (HUVEC); actives raise or lower the signal. An outline of the steps:
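HUVEC, 3C stimulation, 24 h post-dose; HLA-DR by ELISA; bidirectional curve fit vs DMSO baseline; gain or loss of signal scored.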

Read-out in experiment [11]: Interleukin-8 (IL8), CXCL8 (gene 3576)
Nature of the experiment: BSK_3C_IL8: BioMAP Diversity Plus: 3C Assay for Interleukin-8 (IL8) Biomarker Activity (AID 2283020). As to conditions: primary human endothelial cells (HUVEC); actives raise or lower the signal. The method, boiled down:
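Primary human umbilical vein endothelial cells were dosed for 24 h. IL-8 was quantified by ELISA and fitted bidirectionally against DMSO. Cytotoxicity was assessed in parallel cultures by SRB staining at 560 nm.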

Read-out in experiment [12]: Monokine induced gamma interferon (MIG), CXCL9 (gene 4283)
The experiment in a line: BSK_3C_MIG: BioMAP Diversity Plus: 3C Assay for Monokine induced gamma interferon (MIG) Biomarker Activity (AID 2283021).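 On AC50: MIG protein level measured by immunoassay in the treated endothelial cultures.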 The note with it: primary human endothelial cells (HUVEC); actives raise or lower the signal. An outline of the steps:
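HUVEC primary endothelial cultures dosed with chemical; MIG quantified by ELISA at 24 h. Data fitted bidirectionally against DMSO control, with parallel SRB total-protein staining for cytotoxicity.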

Experiment [13] can be described thus: BSK_3C_SRB: Viability Assessment in the BioMAP Diversity Plus: 3C Assay (AID 2283023).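 Further: fitted both ways against DMSO so a hit may be signal rise or drop.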 As to conditions: primary human endothelial cells (HUVEC). The method, boiled down:
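HUVEC, 24 h post-dose; 10% TCA fix, 0.1% SRB stain, A560 nm. Bidirectional curve fit vs DMSO negative control.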

Read-out in experiment [14]: Matrix Metallopeptidase 1 (MMP1), MMP1 (gene 4312)
Nature of the experiment: BSK_BE3C_MMP1: BioMAP Diversity Plus: BE3C Assay for Matrix Metallopeptidase 1 (MMP1) Biomarker Activity (AID 2283024). As to conditions: primary human bronchial epithelial cells; actives raise or lower the signal. An outline of the steps:
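Human primary bronchial epithelial cells (BE3C system) dosed for 24 h; MMP-1 quantified by ELISA. Bidirectional fit against DMSO; cytotoxicity tracked in parallel cultures by SRB total-protein staining.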

A short description of experiment [15]: BSK_3C_Vis: BioMAP Diversity Plus: 3C Assay for Morphology Visualization (AID 2283025).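 Further: fitted both ways so gain or loss versus DMSO counts.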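 On AC50: light microscopy image of cell morphology used as background control.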 The note with it: primary human endothelial cells (HUVEC). The method, boiled down: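 Human umbilical vein endothelial cell morphology was inspected by light microscopy 24 h after chemical dosing; scored bidirectionally relative to DMSO.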
The nature of experiment [16]: BSK_4H_SRB: Viability Assessment in the BioMAP Diversity Plus: 4H Assay (AID 2283027).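 Further: cells exposed to compound for 24 h before staining.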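 On AC50: curves fitted both ways versus DMSO so AC50 may be loss or gain.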 As to conditions: primary human endothelial cells (HUVEC). An outline of the steps:
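Human umbilical vein endothelial cells, 24 h after chemical dosing; total protein measured by 0.1% sulforhodamine B staining after 10% TCA fixation, read at 560 nm. Bidirectional fitting against DMSO.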

Experiment [17] is described as follows: BSK_BE3C_SRB: Viability Assessment in the BioMAP Diversity Plus: BE3C Assay (AID 2283028). As to conditions: primary human bronchial epithelial cells. An outline of the steps:
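Primary human bronchial epithelium; chemical dosing, 24 h; 10% TCA fix, 0.1% SRB stain, A560; bidirectional fit vs DMSO baseline.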

Read-out in experiment [18]: Pselectin, SELP (gene 6403)
Nature of the experiment: BSK_4H_Pselectin: BioMAP Diversity Plus: 4H Assay for Pselectin Biomarker Activity (AID 2283026). As to conditions: primary human endothelial cells (HUVEC); actives raise or lower the signal. An outline of the steps:
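Primary human umbilical vein endothelial cells were treated 24 h, and cell-surface P-selectin was then quantified by ELISA. Bidirectional fit versus DMSO; cytotoxicity checked in parallel cultures by SRB total-protein staining.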

Results filed as inconclusive are left out. Active and inactive are the calls of the source. How the source made its calls, unless noted: active means hit-call score of the fitted dose curve at least 0.9, where 1 is the maximum; inactive means score below 0.9.

human Thyroid Receptor alpha (THRa1), THRA (gene 7067), sequence (P10827 whole entry, looked up, the tested form may be a part): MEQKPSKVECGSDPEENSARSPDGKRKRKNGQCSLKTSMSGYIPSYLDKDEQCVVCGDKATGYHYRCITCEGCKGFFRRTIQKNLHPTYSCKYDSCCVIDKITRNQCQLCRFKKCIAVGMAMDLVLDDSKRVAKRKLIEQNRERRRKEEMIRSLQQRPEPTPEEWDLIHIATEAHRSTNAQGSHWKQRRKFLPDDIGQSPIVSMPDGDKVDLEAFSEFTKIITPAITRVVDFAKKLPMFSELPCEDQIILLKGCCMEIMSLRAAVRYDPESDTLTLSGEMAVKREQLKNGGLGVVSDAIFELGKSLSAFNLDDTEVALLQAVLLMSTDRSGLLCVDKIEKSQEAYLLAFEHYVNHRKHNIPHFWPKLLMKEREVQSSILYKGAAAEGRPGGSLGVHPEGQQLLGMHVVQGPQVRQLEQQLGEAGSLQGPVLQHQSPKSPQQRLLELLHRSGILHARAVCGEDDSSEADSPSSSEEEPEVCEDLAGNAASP
Retinoic acid receptor RXR-alpha (Homo sapiens), sequence (P19793 whole entry, looked up, the tested form may be a part): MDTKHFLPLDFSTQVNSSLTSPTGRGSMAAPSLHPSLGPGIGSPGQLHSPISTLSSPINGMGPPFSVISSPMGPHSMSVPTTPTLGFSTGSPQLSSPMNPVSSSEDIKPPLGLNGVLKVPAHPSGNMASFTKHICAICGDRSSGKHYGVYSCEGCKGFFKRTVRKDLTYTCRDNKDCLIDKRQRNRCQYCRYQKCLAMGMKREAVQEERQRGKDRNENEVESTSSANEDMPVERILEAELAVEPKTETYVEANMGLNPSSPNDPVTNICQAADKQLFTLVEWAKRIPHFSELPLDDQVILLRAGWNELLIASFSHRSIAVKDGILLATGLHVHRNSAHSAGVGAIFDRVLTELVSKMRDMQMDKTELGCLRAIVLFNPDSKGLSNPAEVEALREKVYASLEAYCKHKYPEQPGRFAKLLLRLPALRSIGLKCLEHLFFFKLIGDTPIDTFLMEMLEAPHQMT
human RAR-related Orphan Receptor gamma (RORg), RORC (gene 6097), sequence (P51449 whole entry, looked up, the tested form may be a part): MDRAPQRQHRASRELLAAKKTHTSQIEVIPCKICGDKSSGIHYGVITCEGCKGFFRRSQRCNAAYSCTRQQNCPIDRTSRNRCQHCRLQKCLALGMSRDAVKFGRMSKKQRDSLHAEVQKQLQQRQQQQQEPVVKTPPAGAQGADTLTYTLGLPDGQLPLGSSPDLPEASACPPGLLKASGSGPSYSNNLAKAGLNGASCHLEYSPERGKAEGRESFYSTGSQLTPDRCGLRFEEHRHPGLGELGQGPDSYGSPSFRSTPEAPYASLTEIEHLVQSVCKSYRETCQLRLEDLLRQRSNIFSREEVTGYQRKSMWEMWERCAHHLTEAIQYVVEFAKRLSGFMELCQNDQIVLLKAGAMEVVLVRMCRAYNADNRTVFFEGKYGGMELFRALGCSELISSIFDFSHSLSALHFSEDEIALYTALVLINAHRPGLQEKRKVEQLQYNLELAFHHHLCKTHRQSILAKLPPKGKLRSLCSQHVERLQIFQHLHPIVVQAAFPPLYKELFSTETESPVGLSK
human Vitamin D Receptor (VDR), VDR (gene 7421), sequence (P11473 whole entry, looked up, the tested form may be a part): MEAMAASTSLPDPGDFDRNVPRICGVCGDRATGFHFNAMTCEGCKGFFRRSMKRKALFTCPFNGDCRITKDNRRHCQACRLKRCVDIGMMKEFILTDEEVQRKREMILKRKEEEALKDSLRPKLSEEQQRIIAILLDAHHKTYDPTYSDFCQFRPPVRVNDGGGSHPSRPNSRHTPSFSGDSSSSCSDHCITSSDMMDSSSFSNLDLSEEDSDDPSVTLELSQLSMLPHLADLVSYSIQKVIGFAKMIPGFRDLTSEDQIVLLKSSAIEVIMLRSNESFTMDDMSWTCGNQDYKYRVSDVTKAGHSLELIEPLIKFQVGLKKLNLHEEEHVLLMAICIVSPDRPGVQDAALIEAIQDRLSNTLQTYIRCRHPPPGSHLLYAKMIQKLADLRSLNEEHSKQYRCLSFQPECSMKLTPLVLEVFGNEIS
E-selectin (Homo sapiens), sequence (P16581 whole entry, looked up): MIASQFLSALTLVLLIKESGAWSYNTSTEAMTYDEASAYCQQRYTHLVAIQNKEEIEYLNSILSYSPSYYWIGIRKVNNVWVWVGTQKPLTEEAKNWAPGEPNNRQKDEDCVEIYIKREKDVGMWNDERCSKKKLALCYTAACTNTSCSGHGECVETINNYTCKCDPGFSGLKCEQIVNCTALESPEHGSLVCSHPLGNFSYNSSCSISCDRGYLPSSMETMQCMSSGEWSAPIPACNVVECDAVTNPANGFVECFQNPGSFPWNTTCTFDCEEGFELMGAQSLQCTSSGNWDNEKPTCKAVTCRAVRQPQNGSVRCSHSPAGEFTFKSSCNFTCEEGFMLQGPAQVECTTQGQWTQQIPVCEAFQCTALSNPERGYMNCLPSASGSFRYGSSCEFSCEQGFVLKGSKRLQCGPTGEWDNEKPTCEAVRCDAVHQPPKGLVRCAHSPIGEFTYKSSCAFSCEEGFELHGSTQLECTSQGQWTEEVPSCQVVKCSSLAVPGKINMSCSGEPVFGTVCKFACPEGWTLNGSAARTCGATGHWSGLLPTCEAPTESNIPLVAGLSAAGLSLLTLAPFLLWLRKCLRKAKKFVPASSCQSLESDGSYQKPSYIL
human Retinoid X Receptor beta (RXRb), RXRB (gene 6257), sequence (P28702 whole entry, looked up, the tested form may be a part): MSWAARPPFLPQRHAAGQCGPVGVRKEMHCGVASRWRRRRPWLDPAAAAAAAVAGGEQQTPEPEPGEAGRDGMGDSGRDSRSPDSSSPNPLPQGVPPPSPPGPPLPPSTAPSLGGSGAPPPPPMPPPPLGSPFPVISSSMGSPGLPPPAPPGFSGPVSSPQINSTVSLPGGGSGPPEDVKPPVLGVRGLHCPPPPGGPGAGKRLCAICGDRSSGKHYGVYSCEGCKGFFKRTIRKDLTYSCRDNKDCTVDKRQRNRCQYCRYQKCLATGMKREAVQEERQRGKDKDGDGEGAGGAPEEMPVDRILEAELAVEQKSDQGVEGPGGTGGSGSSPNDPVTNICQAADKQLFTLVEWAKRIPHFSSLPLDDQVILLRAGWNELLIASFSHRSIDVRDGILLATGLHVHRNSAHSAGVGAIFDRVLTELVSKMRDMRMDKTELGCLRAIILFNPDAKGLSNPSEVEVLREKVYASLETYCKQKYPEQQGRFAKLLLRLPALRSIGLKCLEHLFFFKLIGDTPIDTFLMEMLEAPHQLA

As to `CCC1(c2ccc(N)cc2)CCC(=O)NC1=O` (stereo not given), the outcome in experiment [1], in experiment [2] and in experiment [3] was inactive.
For the compound `N#CCc1ccc(Cl)cc1`, the compound was called inactive in experiment [1], in experiment [2], in [4] and in experiment [3].
For the compound `CCCCCCCCSC(=O)Oc1cc(Cl)nnc1-c1ccccc1`, the compound was called inactive in experiment [1], in experiment [2], in experiment [5] and in [3].
Regarding `NNC(=S)NN`, the outcome in experiment [2] and in [5] was inactive.
With `COP(=O)(OC)O/C(=C\Cl)c1cc(Cl)c(Cl)cc1Cl`, the call in experiment [2] and in experiment [4] was inactive. In experiment [5], the concentration at half-maximal activity (AC50) is 25.7 µM (active).
As to `CC(=O)c1cc(C(C)(C)C)cc2c1CCC2(C)C`, the values for the AC50 in experiment [2] and in [5] were 3.52 µM (active) and 0.446 µM (active), respectively. For the same compound, the call in [3] was inactive.
As for `CCOP(=S)(OCC)Oc1nc(Cl)c(Cl)cc1Cl`, the compound was classed as inactive in [2], in experiment [4], in experiment [7], in [12], in experiment [3] and in [14]. For the same compound, the outcome in experiment [16] and in experiment [17] was inactive. The AC50 is 37.1 µM (active) in experiment [6]; 33.1 µM (active) in experiment [8]; 20 µM (active) in [9]; 28.2 µM (active) in experiment [10]; 31.1 µM (active) in [11]; 30.2 µM (active) in experiment [13]. In experiment [15], the AC50 was 39 µM (active).
Take `CC(=O)C(Cl)C(=O)N(C)C` (stereo not given): the outcome in experiment [1], in experiment [2], in experiment [4], in experiment [12], in [3] and in experiment [13] was inactive. For the same compound, the result in experiment [14], in [16] and in [17] was inactive. In addition, the half-maximal activity concentration (AC50) in experiment [6] was 20 µM (active); in [7] it was 20 µM (active); in experiment [8], 20 µM (active); in experiment [9], 20 µM (active); in experiment [11] it was 11.7 µM (active); in [15], 37.5 µM (active).
For `CC1CN1P(=O)(N1CC1C)N1CC1C` (stereo not given), the result in [1], in experiment [2], in [5], in experiment [4] and in [3] was inactive.
Take `Oc1c(I)cc(I)cc1I`: the result in experiment [2], in experiment [5], in experiment [3] and in experiment [17] was inactive. Besides, the AC50 in experiment [4] was 7.66 µM (active); in experiment [6], 11.3 µM (active); in experiment [7] it was 8.87 µM (active); in experiment [9], 20 µM (active); in [10], 9.5 µM (active); in experiment [11], 11.5 µM (active). Moreover, the AC50 in experiment [12] was 34.9 µM (active); in experiment [13], 10.3 µM (active); in [14], 6.77 µM (active); in experiment [15] it was 13 µM (active); in [18], 12.7 µM (active); in [16], 20 µM (active).
`CCOP(OCC)OCC`: the compound was called inactive in [1] and in experiment [5].
Turning to `CC(C)(C)c1cc(O)ccc1O`, the call in [1], in experiment [7], in experiment [9], in [11], in experiment [13] and in experiment [17] was inactive. The half-maximal activity concentration (AC50) in experiment [6] was 31.8 µM (active); in [8], 35.2 µM (active); in [10], 32.4 µM (active); in experiment [12] it was 37 µM (active); in [14] it was 8.5 µM (active); in experiment [15], 39 µM (active). The AC50 is 20 µM (active) in experiment [18] and 28.1 µM (active) in experiment [16].
Take `COc1ccc(C=O)cc1`: the result in [1], in experiment [2] and in experiment [3] was inactive.
Take `CCOC(=O)CP(=O)(OCC)OCC`: the outcome in [2] was inactive.
`Cc1ccccc1N`: the outcome in [1], in [2], in [6], in experiment [7], in experiment [8] and in [9] was inactive. Besides, the outcome in experiment [10], in experiment [11], in [12], in experiment [13], in experiment [14] and in experiment [15] was inactive. Further, the result in experiment [18], in [16] and in experiment [17] was inactive.

The AC50 is the concentration giving half of the maximal activity seen.
